Experimental findings from PubChem BioAssay (NCI) are described below.

The structures appear in SMILES notation. Several values for one entry are separate records, joined by “and”; a condition that tells them apart may be missing. Equal entries are not always repeated. The panel holds about 83,000 compounds, 20% with a hit somewhere; the sample as a whole holds those more often.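 The test compound was applied at a single concentration to cells in 96-well plates for 48 hours, and percent growth was recorded.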 Activity calls are given as the source filed them.

One assay deals with M14 melanoma. The experiment in a line: NCI-60 one-dose screen, 48 h (100 = growth as untreated, 0 = no growth, -100 = all killed). As to conditions: 10 µM. As to the method:
Growth inhibition of the M14 human tumor cell line is measured as a screen for anti-cancer activity. Cells are grown in 96 well plates and exposed to the test compound for 48 hours. Compounds are tested at a single concentration, which is 10^-5 M for most compounds. The reported endpoint is percent growth (GI% or GIPRCNT), where numbers from 0 - 100% represent growth inhibition, and numbers from -100% - 0 represent cell death. For example, a value of 40 represents 60% growth inhibition. A value of 0 means no net growth occurred over the course of the experiment. A value of -40 indicates 40% of cells at the beginning of the experiment died by the end of the experiment. A value of -100 means all cells are dead at the end of the experiment.
NCI-60 Human Tumor Cell Lines Screen was performed using the standard one-dose NCI protocol, which is described in more detail at https://dtp.cancer.gov/discovery_development/nci-60/default.htm.
Compounds with GIPRCNT values below 10 were considered active. Activity score was based on GIPRCNT using the following formula: […]
Score is 0 for GIPRCNT values of 100 or above, 50 for GIPRCNT values of 0, and 100 for GIPRCNT values of -100.
On to `CCc1ccccc1-n1c(N)c(C#N)c(-c2ccc(OC)c(OC)c2)c(C#N)c1=O`, for which the growth was 112% (inactive).

In the case of `O=C(O)c1sccc1O`, the growth was 85.5% (inactive).

Staying with this assay, now noted: 10 µM unless noted.
In the case of `O=[N+]([O-])c1ccc(Oc2ccccc2)cc1`, the growth is 98.6% (inactive) and 108% (inactive).

As to `CCN(CC)CCC(CNc1ccnc2cc(Cl)ccc12)c1ccc(OC)cc1` (stereo not given), the growth was -60.3% (active) and -78.3% (active).

As to `CC(=O)Oc1cc(C(=O)O)cc(OC(C)=O)c1OC(C)=O`, the growth is 105% (inactive) and 99% (inactive).

As to `S=C1SCN(Cc2ccccc2)CN1Cc1ccccc1`, the growth was 82.3% (inactive).

For the molecule `Oc1c(CN2CCCCC2)ccc2cccnc12`, the growth is 20.7% (inactive) and 32.6% (inactive).

Consider `OCCN1CCN(CCO)CC1`, for which the growth is 102% (inactive) and 91.1% (inactive) and 103% (inactive).

On to `CNC(=O)c1ccc(C)c(-n2c(C)cc(OCc3ccc(F)cc3F)c(Br)c2=O)c1`, for which the growth was 76.6% (inactive) and 98.4% (inactive).

Consider `CCCCCn1sc(=O)n(Cc2ccc(CNC(=O)C(C)c3ccc(CC(C)C)cc3)cc2)c1=O` (stereo not given), for which the growth was 95.2% (inactive) and -67.6% (active).

Consider `Cc1ccc(S(=O)(=O)Nc2nc3ccccc3nc2Nc2ccc3nsnc3c2)cc1`, for which the growth is 48% (inactive) and 49.6% (inactive).

On to `Cc1cc(-c2ccc(NS(=O)(=O)c3ccccc3)c(C)c2)ccc1NS(=O)(=O)c1ccccc1`, for which the growth is 87.4% (inactive) and 99% (inactive).

For `Nc1ccc(N=Nc2ccc(S(=O)(=O)O)cc2)cc1S(=O)(=O)O`, the growth was 93.8% (inactive) and 117% (inactive).

In the case of `CN1C(=O)C(N=Nc2ccc([N+](=O)[O-])cc2)SC1=S` (stereo not given), the growth was 59.6% (inactive) and 59.5% (inactive).

Consider `O=C(O)c1cc(C(=O)O)cc([N+](=O)[O-])c1`, for which the growth was 99.8% (inactive).

For `N=C1N=C(N)CS1`, the growth is 108% (inactive).

In the case of `O=[N+]([O-])c1ccc(/C=N\NC(=S)Nc2ccc(F)cc2)cc1`, the growth is 113% (inactive) and 96.8% (inactive).

Take `COc1ccc(S(=O)(=O)N2CCOCC2)cc1NC(=O)c1[nH]c(C)c2c1CCCCC2=O`: the growth is 109% (inactive) and 102% (inactive).

For the molecule `O=[N+]([O-])c1ccccc1/C=N\Nc1ccccc1`, the growth is 50.1% (inactive) and 70.9% (inactive).

Turning to `O=C1CCN(Cc2ccccc2)C(=S)N1`, the growth was 103% (inactive) and 112% (inactive).

With `CNC(=O)c1cccc(-c2ccc3c(N4CCOC[C@@H]4C)nc(N4CCOC[C@@H]4C)nc3n2)c1`, the growth was -3.53% (active) and -5.57% (active).

Regarding `CC(O)Cn1cnc2c1c(=O)n(C)c(=O)n2C` (stereo not given), the growth was 104% (inactive).

Turning to `O=[N+]([O-])c1ccccc1N(S(=O)(=O)c1ccccc1)S(=O)(=O)c1ccccc1`, the growth was 128% (inactive) and 98.6% (inactive).

Take `CCCCOc1cc(C(=O)NCCN(CC)CC)c2ccccc2n1`: the growth is 93.8% (inactive) and 105% (inactive).

Take `Cn1cc(-c2cc3c(Nc4ccc(CC(=O)Nc5cc(C(C)(C)C)on5)cc4)ncnc3[nH]2)cn1`: the growth was -34.2% (active) and -49.5% (active).

With `Nc1ccccc1SC1CC(=O)N(c2cccc3ccccc23)C1=O` (stereo not given), the growth is 105% (inactive).

Take `Cc1cc(=O)[nH]c(O)c1C#N`: the growth was 99.4% (inactive) and 101% (inactive).

In the case of `O=[N+]([O-])c1ccc(N/N=C\c2cc(Br)ccc2O)nc1`, the growth was 2.25% (active) and 13.7% (inactive).

Turning to `N#CC(C#N)=C/C=C/c1cccc([N+](=O)[O-])c1`, the growth was -37.1% (active) and -74.9% (active).

As to `OC(COc1cccc2ccccc12)CN1CCN(c2ccc(Cl)cc2)CC1` (stereo not given), the growth is 90.9% (inactive) and 100% (inactive).

Turning to `NC(=S)NN=C1CCC(C2CCCCC2)CC1` (stereo not given), the growth was 92.2% (inactive) and 85% (inactive).

`CCCCCCCCCCCCOc1ccccc1C=O`: the growth is 101% (inactive).

`CCN(CC)CCCC(C)N(Cc1ccccc1)CC(O)c1ccc(Cl)cc1` (stereo not given): the growth is 109% (inactive) and 104% (inactive).

Consider `CCCCCCCCCCCCCCCc1cc(O)ccc1N`, for which the growth was 101% (inactive) and 105% (inactive).

In the case of `CC(C)Cc1ccc(C(C)C(=O)NCc2ccc(Cn3c(=O)sn(CCCI)c3=O)cc2)cc1` (stereo not given), the growth was 88.8% (inactive) and -66.9% (active).

As for `CN1CCN(CCC=C2c3ccccc3Sc3ccc(S(=O)(=O)N(C)C)cc32)CC1`, the growth is -67% (active) and -79.2% (active).

As for `COc1cc(C(=O)N/N=C/c2ccc(N(C)C)cc2)cc(OC)c1OC`, the growth is 6.72% (active).

Regarding `Nc1n[nH]c(=S)n1-c1ccc(Cl)cc1`, the growth was 101% (inactive).

Still in this assay, the particulars now being: 100 µM.
Take `CCc1ccccc1-n1c(N)c(C#N)c(-c2ccc(OC)c(OC)c2)c(C#N)c1=O`: the growth was 37.1% (inactive).

Regarding `O=C(O)c1sccc1O`, the growth is 7.02% (active).
